“And” between values parts separate entries of the source, which are not always exact repeats. Identical values can stand only once. Inconclusive results are not listed. The source made the active and inactive calls. The call rests on the fitted dose curve; in most records, active means well fitted curve in the direction sought with a large enough effect; inconclusive means small, poorly fitted or top-dose-only effect, or another doubt; inactive means no such curve, though single readings can be large; an effect the other way counts as inactive or inconclusive.
What was measured:
[1] = qHTS of pediatric cancer cell lines to identify multiple opportunities for drug repurposing: Primary screen for A673 cells (AID 1347092); further: nearly all actives have a fitted effect of over 45% in size
In short: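 A673 cells (500-1,000 cells/well) were treated 48 hours at 37 degrees C with compounds at 11-point (0.78 nM to 46 µM) or 8-point (0.59 nM to 46 µM) dilutions. Viability read by CellTiter-Glo luminescence; concentration-response curves fitted.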

[2] = qHTS of pediatric cancer cell lines to identify multiple opportunities for drug repurposing: Primary screen for SK-N-MC cells (AID 1347093)
In short: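 Metabolically active cells were quantified by ATP-dependent luminescence (CellTiter-Glo, 15 min at room temperature) following 48 h treatment. Cells had been plated at 500-1,000 per well and settled for 5 h beforehand.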

[3] = qHTS of pediatric cancer cell lines to identify multiple opportunities for drug repurposing: Primary screen for BT-37 cells (AID 1347094)
In short: (§1)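 500-1,000 cells/well; 5 h pre-incubation 37 °C/5% CO2; compound pinned; 48 h; CellTiter-Glo, 15 min RT; luminescence. MIPE 11-pt from 0.78 nM, NPC 8-pt from 0.59 nM final. Bortezomib 2.3 µM final as positive control.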

[4] = qHTS of pediatric cancer cell lines to identify multiple opportunities for drug repurposing: Primary screen for NB-EBc1 cells (AID 1347095)
In short: as §1

[5] = qHTS of pediatric cancer cell lines to identify multiple opportunities for drug repurposing: Primary screen for U-2 OS cells (AID 1347096); further: nearly all actives have a fitted effect of over 50% in size
In short: (§2)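 Cells (500-1,000/well) in growth media were settled 5 h at 37 degrees C, then given compounds for 48 h. Viability was read as CellTiter-Glo luminescence. Primary runs used MIPE at 11 points (0.78 nM-46 µM) and NPC at 8 points (0.59 nM-46 µM); follow-ups used 11 points.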

[6] = qHTS of pediatric cancer cell lines to identify multiple opportunities for drug repurposing: Primary screen for Saos-2 cells (AID 1347097); further: nearly all actives have a fitted effect of over 40% in size
In short: as §1

[7] = qHTS of pediatric cancer cell lines to identify multiple opportunities for drug repurposing: Primary screen for SK-N-SH cells (AID 1347098); further: nearly all actives have a fitted effect of over 65% in size
In short: (§3)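 Cells (500-1,000/well) rested 5 h, then received compounds for 48 h; metabolically active cells were measured by CellTiter-Glo luminescence. Final concentrations spanned up to 46 µM (MIPE, 11-point) or 0.59 nM-46 µM (NPC, 8-point) in primary screens, 11-point in follow-ups.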

[8] = qHTS of pediatric cancer cell lines to identify multiple opportunities for drug repurposing: Primary screen for NB1643 cells (AID 1347099); further: nearly all actives have a fitted effect of over 50% in size
In short: as §1

[9] = qHTS of pediatric cancer cell lines to identify multiple opportunities for drug repurposing: Primary screen for LAN-5 cells (AID 1347100)
In short: as §2

[10] = qHTS of pediatric cancer cell lines to identify multiple opportunities for drug repurposing: Primary screen for BT-12 cells (AID 1347101); further: nearly all actives have a fitted effect of over 25% in size
In short: as §3

Measured: Potency
Potency means the concentration at half of the fitted maximal effect.

CC(C)C1CCC(C(=O)N[C@H](Cc2ccccc2)C(=O)O)CC1 (stereo partly specified)
inactive: all assays above

O=c1oc2c(O)c(O)cc3c(=O)oc4c(O)c(O)cc1c4c23
not listed: [10]
inactive: all other assays above

CNC(=O)c1cc(Oc2ccc(NC(=O)Nc3ccc(Cl)c(C(F)(F)F)c3)cc2)ccn1
active: [1] 2.96 µM | [2] 3.32 µM | [3] 21.7 µM | [4] 5.26 µM | [5] 18.7 µM | [6] 18.7 µM | [7] 19.2 µM and 15.4 µM | [9] 20.9 µM | [10] 17.2 µM

CCc1cc(C(N)=S)ccn1
inactive: all assays above

CN1CCN(c2c(F)cc3c(=O)c(C(=O)O)cn4c3c2OCN4C)CC1
not listed: [8]
inactive: all other assays above

CCCCOc1ccc(CC(=O)NO)cc1
inactive: [10]
active: [1] 16.8 µM and 2.96 µM | [2] 7.43 µM | [3] 19.5 µM | [4] 18.7 µM | [5] 26.6 µM | [6] 23.5 µM | [7] 19.2 µM | [9] 23.5 µM

CCOC(=O)c1ccc(OC(=O)CCCCCN=C(N)N)cc1
not listed: [8]
inactive: all other assays above

CCOCC(O)COc1ccc(NC(=O)CC[S+](C)C)cc1 (stereo unspecified)
not listed: [8]
inactive: all other assays above

O=C(O)c1cn(C2CC2)c2cc(N3CCNCC3)c(F)cc2c1=O
inactive: all assays above

NS(=O)(=O)c1cc2c(cc1Cl)NC(C(Cl)Cl)NS2(=O)=O (stereo unspecified)
inactive: all assays above

CN1CCN(c2c(F)cc3c(=O)c(C(=O)O)cn(CCF)c3c2F)CC1
inactive: all assays above

Cc1noc(NS(=O)(=O)c2ccc(N)cc2)c1C
inactive: all assays above

COc1nc(N)nc2c1ncn2[C@@H]1O[C@H](CO)[C@@H](O)[C@@H]1O
inactive: all assays above

COCCCOc1cc(C[C@@H](C[C@H](N)[C@@H](O)C[C@H](C(=O)NCC(C)(C)C(N)=O)C(C)C)C(C)C)ccc1OC
inactive: all assays above

COc1ccc(-c2ccc3cc(C(=O)O)ccc3c2)cc1C12CC3CC(CC(C3)C1)C2
active: [2] 668 nM and 1.05 µM | [4] 2.35 µM | [6] 18.7 µM
not listed: [9]
inactive: all other assays above

CO[C@@]12[C@H](COC(N)=O)C3=C(C(=O)C(C)=C(N)C3=O)N1C[C@@H]1N[C@@H]12
active: [1] 1.33 µM and 1.18 µM | [2] 266 nM and 743 nM | [3] 347 nM and 1.72 µM | [4] 335 nM and 9.35 µM | [7] 1.72 µM and 8.57 µM | [8] 1.33 µM | [9] 335 nM and 1.05 µM | [10] 3.47 µM and 3.06 µM
inactive: [5] | [6]

Nc1nc(=S)c2[nH]cnc2[nH]1
active: [1] 841 nM and 743 nM | [2] 2.99 µM and 1.66 µM | [3] 2.46 µM and 1.93 µM | [4] 0.743 µM | [5] 1.68 µM and 2.35 µM | [6] 7.5 µM and 4.69 µM | [7] 6.87 µM and 5.41 µM | [8] 2.99 µM and 3.32 µM | [9] 2.35 µM | [10] 8.71 µM and 7.69 µM

NNC(=O)c1ccncc1
inactive: all assays above

CCC(=O)O[C@]1(C(=O)CCl)[C@@H](C)C[C@H]2[C@@H]3CCC4=CC(=O)C=C[C@]4(C)[C@@]3(F)[C@@H](O)C[C@@]21C
active: [2] 26.6 µM and 20.9 µM
not listed: [8] | [10]
inactive: all other assays above

NCCCC(O)(P(=O)(O)O)P(=O)(O)O
inactive: all assays above

COc1ncnc(NS(=O)(=O)c2ccc(N)cc2)c1OC
inactive: all assays above

C#CCN[C@@H]1CCc2ccccc21
inactive: all assays above

CCCc1cc(C(N)=S)ccn1
inactive: all assays above

C[C@]12C=CC(=O)C=C1CC[C@@H]1[C@@H]2C(=O)C[C@@]2(C)[C@H]1CC[C@]2(O)C(=O)CO
inactive: all assays above

CNS(=O)(=O)Cc1ccc2[nH]cc(CCN(C)C)c2c1
inactive: all assays above

COc1c(N2CCNC(C)C2)c(F)cc2c(=O)c(C(=O)O)cn(C3CC3)c12 (stereo unspecified)
inactive: all assays above

CCN(CC)CCn1c(=O)c(Cc2ccc(OC)cc2)nc2ccccc21
inactive: all assays above

CCc1c2c(nc3ccc(OC(=O)N4CCC(N5CCCCC5)CC4)cc13)-c1cc3c(c(=O)n1C2)COC(=O)[C@]3(O)CC
inactive: [5]
active: [1] 1.06 µM and 590 nM | [2] 106 nM and 105 nM | [3] 389 nM and 544 nM | [4] 1.19 µM and 332 nM | [6] 1.5 µM and 1.32 µM | [7] 7.7 µM | [8] 841 nM and 1.66 µM | [9] 1.33 µM and 372 nM | [10] 2.43 µM

CCn1cc(C(=O)O)c(=O)c2cc(F)c(N3CCNCC3)nc21
inactive: all assays above

O=NN(CCCl)C(=O)NC1CCCCC1
inactive: all assays above

O=P(O)(O)C(O)(Cc1cccnc1)P(=O)(O)O
inactive: all assays above

CN(C)CCc1c[nH]c2ccc(C[C@H]3COC(=O)N3)cc12
inactive: all assays above

CCn1cc(C(=O)O)c(=O)c2cc(F)c(N3CCN(C)CC3)cc21
not listed: [8]
inactive: all other assays above

CN(C)CCc1c[nH]c2ccc(CS(=O)(=O)N3CCCC3)cc12
inactive: all assays above

CC(C)(C#N)c1cc(Cn2cncn2)cc(C(C)(C)C#N)c1
not listed: [8]
inactive: all other assays above

CCN(CC)CC#CCOC(=O)C(O)(c1ccccc1)C1CCCCC1 (stereo unspecified)
not listed: [8] | [9] | [10]
inactive: all other assays above
